Source: PubChem BioAssay (National Center for Advancing Translational Sciences (NCATS))
HepG2 viability: HepG2 cytotoxicity, counter-screen for TGF-b inhibitors; Potency, µM (series often up to 46.1 µM), inactives show at the top dose activity change, negative = cytotoxicity, hits mostly cytotoxic; HepG2 CAGA-GFP viability, ATP luminescence, 18 h; 0.76% of 410,000 active
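CellTiter-Glo luminescence gave cytotoxicity after 18 hours at 37 degrees C. The cells were HepG2 CAGA-GFP in 1% FBS DMEM, stimulated with 500 pg/mL TGF-beta after compound addition. %Activity was normalised to no-cell wells (complete cell-killing) and DMSO (no toxicity), and curves were fitted and classified.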
TGFb SMAD3 inh: inhibitors of TGF-b signaling | Potency, µM (top dose mostly 46.1 µM), for inactives: at the highest dose activity, negative = inhibition, hits mostly inhibitors | AID 588855 | HepG2 CAGA-GFP TGF-b/SMAD3 reporter, GFP fluorescence, 18 h; TGF-beta stimulated, 500 pg/mL final | 1.2% of 410,000 active; note: % is set by controls: 0 for no effect and ±100 for the full control effect; nearly all actives have a fitted effect of over 65% in size
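Per well, imaged GFP fluorescence of HEPG2 CAGA-GFP cells gives the signal; cells get compound, then TGF-beta (500 pg/mL final), 18 h at 37 degrees C; %Activity versus -TGF-beta and +DMSO controls.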
ATXN2 expr inh: inhibitors of ATXN2 expression; 0.72% of 360,000 active; Potency, µM (highest dose often 57 µM), for inactives: at the top dose activity change, negative = inhibition, usual class: inhibitors; AID 1745845; HEK-293 ATXN2-luciferase reporter, luminescence, 24 h; note: % is set by controls: 0 for no effect and ±100 for the full control effect; nearly all actives have a fitted effect of over 55% in size
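qHTS (up to 57 uM final) was run with 24 h compound exposure of reporter cells at 37 °C. Each well was multiplexed: SteadyGlo luminescence measured ATXN2-luciferase expression after a fluorogenic Gly-Phe-AFC viability readout (25 uM final).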
ATXN viability: viability counter-screen for ATXN expression inhibitors; S2 cells (HEK-293 line with an ATXN2-luciferase reporter) viability, CellTiter-Fluor protease fluorescence, 24 h; Potency, µM (highest dose often 56.7 µM), most hits filed as cytotoxic; 0.49% of 400,000 active; note: nearly all actives have a fitted effect of over 40% in size
ALOX12 inh: blocks human arachidonate 12S-lipoxygenase; purified 12hLO, xylenol orange hydroperoxide absorbance; Potency, µM (titrated, usually from 108 µM), for the others: at the highest dose activity change, negative = inhibition, hits mostly inhibitors; P18054; 1.1% of 580,000 active; note: % is set by controls: 0 for no effect and ±100 for the full control effect
Target sequence (P18054 whole entry, looked up): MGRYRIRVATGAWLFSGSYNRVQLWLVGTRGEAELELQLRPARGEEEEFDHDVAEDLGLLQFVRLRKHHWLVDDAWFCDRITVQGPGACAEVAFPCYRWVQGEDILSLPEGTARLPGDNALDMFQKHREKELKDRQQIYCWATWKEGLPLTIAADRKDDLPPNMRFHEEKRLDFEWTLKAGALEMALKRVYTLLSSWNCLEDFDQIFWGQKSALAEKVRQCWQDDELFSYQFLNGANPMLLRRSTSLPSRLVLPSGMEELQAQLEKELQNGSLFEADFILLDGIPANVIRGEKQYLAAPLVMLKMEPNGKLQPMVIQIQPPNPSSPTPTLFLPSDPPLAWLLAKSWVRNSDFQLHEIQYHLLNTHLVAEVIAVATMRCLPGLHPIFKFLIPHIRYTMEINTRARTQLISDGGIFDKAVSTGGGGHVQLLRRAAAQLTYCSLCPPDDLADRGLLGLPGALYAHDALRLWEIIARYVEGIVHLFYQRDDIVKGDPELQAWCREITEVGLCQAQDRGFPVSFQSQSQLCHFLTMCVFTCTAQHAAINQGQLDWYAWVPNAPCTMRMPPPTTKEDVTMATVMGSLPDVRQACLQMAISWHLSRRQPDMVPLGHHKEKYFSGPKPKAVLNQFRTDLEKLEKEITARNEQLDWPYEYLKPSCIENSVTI
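Purified human 12hLO (150 nM final) in 25 mM Hepes, 0.01% Triton X-100, pH 7.0 was preincubated 15 min at room temperature with compound. Then 40 uM arachidonic acid was added, 30 min. Hydroperoxide was read by Fe-XO absorbance ratio 573/405 nm.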
Starred values were filed as active, the others as inactive; i = inactive; ? = inconclusive; nt = no result given; ! = not active in a repeat; [ ] = remark or other dose. A selection: hits, their analogues and other compounds. The true share with any hit is near 2.7%. Calls come from the whole dose curve; as a rule, active = well fitted curve in the direction sought with a large enough effect; inconclusive = small, poorly fitted or top-dose-only effect, or another doubt; inactive = no such curve, though single readings can be large; an effect the other way counts as inactive or inconclusive. Potency is the fitted concentration of half-maximal effect.

SMILES | HepG2 viability | TGFb SMAD3 inh | ATXN2 expr inh | ATXN viability | ALOX12 inh
CCOC(=O)c1ccccc1NC(=O)CSc1ncc(C(=O)OCC)c(N)n1 | -9.5% | 3.9% | -8.0% | i | ?
COC1C=CC=C(C)C(=O)NC2=CC(=O)C(N)=C(CC(C)CC(OC)C(O)C(C)C=C(C)C1OC(N)=O)C2=O (configuration not stated) | -77.6% | -93.3% | 0.238µM* | ? | -28.7%
COc1cc(/C=C2/C(=O)NN(c3ccc(Cl)cc3)C2=O)cc(Br)c1O | -1.3% | 21.2% | -31.0% | i | 0.0%
O=C(CCSc1ccccc1)N1CCCC1 | -19.5% | -1.8% | -16.5% | i | 0.3%
Cc1ccc(Sc2nnc(Cc3ccccc3)c3ccccc23)cc1 | 17.8µM* | 14.1µM* | ? | i | ?
O=C(NCCCc1nc2ccccc2n1Cc1ccccc1Cl)C1CCCCC1 | -7.9% | -12.8% | -14.8% | i | -29.8%
CCOc1ccccc1N1CC(c2nc3ccccc3n2CCOc2ccc(OC)cc2)CC1=O (configuration not stated) | 12.6µM* | ? | ? | 31.6µM* | -25.5%
Clc1ccc(N/N=C/c2cccc(/C=N/Nc3ccc(Cl)c(Cl)c3)c2)cc1Cl | nt | nt | nt | nt | 0.708µM*
CC(C)CC(N)c1csc(Nc2ccc(C(=O)N(C)Cc3ccccc3)cn2)n1 (configuration not stated) | -109.0% | ? | 28.2µM* | 28.2µM* | -0.2%
O=C(Nc1nc(COc2ccccc2)cs1)C12CC3CC(CC(C3)C1)C2 | -18.2% | ? | 47.6% | i | 28.2µM*
COc1ccc(CNCCC(c2ccc(OC(C)C)cc2)c2ccccc2OC)cc1OC (configuration not stated) | -99.0% | ? | -26.7% | i | -64.6%
COc1ccc2c(C)c(CC(=O)N3CCC(O)(c4ccc(Cl)cc4)CC3)c(=O)oc2c1 | nt | nt | nt | nt | -7.2%
C=CC[C@@H](Cc1ccc(F)cc1)C(=O)OC[C@H]1CCCN1C(=O)[C@@H](CC=C)CC(=O)N(CCO)Cc1ccccc1 | -24.7% | ? | ? | nt | 6.0%
CCCN1CCN(c2cc(C(=O)O)c3cc(NC(=O)C(C)C)ccc3n2)CC1 | nt | nt | nt | nt | 11.2µM*
Cc1cc(C)c(O)c(-c2n[nH]c3c2C(c2cccc(O)c2)N(Cc2ccco2)C3=O)c1 (configuration not stated) | -97.7% | ? | -25.4% | 28.2µM* | ?
COc1ccc(Cn2c(SCc3ccc(C(=O)NC4CCCCC4)cc3)nc3ccncc32)cc1 | -31.8% | 12.6µM* | ? | i | -8.2%
CCn1cc(S(=O)(=O)CC(=O)Nc2cccc(C)c2)c2ccccc21 | -3.8% | -2.0% | 27.5% | i | 6.5%
Cn1cc(CN2CCNc3cnc(Nc4ccccc4)cc3C2)cn1 | nt | nt | nt | nt | 19.6%[176 µM]
CCNC(=O)CN(CC)CCc1ccccc1 | nt | nt | nt | nt | 5.6%
CNS(=O)(=O)c1ccc(NCCc2ccc(S(N)(=O)=O)s2)c([N+](=O)[O-])c1 | nt | nt | nt | nt | 17.8µM*
CCOC(=O)C1=C(C)NC(C)=C(C(=O)OCC)C1c1ccc(O)cc1 | -2.1% | ? | 18.5% | i | -32.5%
O=C(Nc1ccc(F)cc1)c1cc(-c2ccco2)on1 | nt | nt | nt | nt | 2.1%
O=C(CCCN1C(=O)/C(=C/c2ccco2)SC1=S)Nc1ccccc1C(=O)O | -1.9% | -2.5% | 14.6% | i | 31.6µM*
COc1ccccc1-n1c2c(cc(C#N)c1=O)C(=O)CC(C)(C)C2 | nt | nt | nt | nt | 0.4%
Cc1nnc(N2CCCC(C(=O)NCCc3ccccc3)C2)c2nn(-c3ccccc3)c(C)c12 (configuration not stated) | -33.9% | -27.9% | -24.6% | 12.6µM* | 18.8%
SMILES | HepG2 viability | TGFb SMAD3 inh | ATXN2 expr inh | ATXN viability | ALOX12 inh
COc1cc(C(=O)Oc2ccccc2/C=N/NC(=O)c2ccc(C)c(Cl)c2)cc(OC)c1OC | -48.0% | ? | ? | ? | 7.8%
O=C1NC2(CCN(CC3CCCCC3)CC2)COc2ccccc21 | nt | nt | nt | nt | 63.1µM*
Cc1ccc(Cl)cc1NC(=O)C(C)N(C)Cc1ccc2c(c1)OCCO2 (configuration not stated) | nt | nt | nt | nt | -11.8%
COCc1ccc(C(=O)NC(C)c2ccc(F)cc2F)cc1 (configuration not stated) | nt | nt | nt | nt | -21.1%
Cc1cc(C)c(CNC(=O)c2cc(-c3cnn(C)c3C)cc3c2OCCN3C)c(=O)[nH]1 | nt | nt | nt | nt | 8.2%[176 µM]
Cc1ccc(C)c(C(C)NC(=O)CC(C)(C(=O)O)c2ccccc2)c1 (configuration not stated) | nt | nt | nt | nt | 1.8%
N#Cc1c(N)[nH]c2ccc(Sc3ccccc3)cc12 | 0.6% | 15.8µM* | 2.3% | ? | ?
Cc1cc(C(C)(C)C)oc1C(=O)N(CC(=O)NC1CCCC1)c1c(C)cccc1C | 15.8µM* | ? | ? | ? | -29.1%
CC(C(=O)Nc1ccc(O)cc1C(=O)O)N1C(=O)/C(=C\c2cccs2)SC1=S (configuration not stated) | 6.0% | -8.0% | nt | ? | 31.6µM*
CCOC(=O)C1=C(N)Oc2cc(O)ccc2C1c1ccc(Br)cc1 (configuration not stated) | -33.0% | ? | -22.2% | i | 25.1µM*!
CCOc1ccccc1NC(=O)CCCc1nc2ccccc2c(=O)[nH]1 | -47.4% | -10.1% | 20µM* | i | 15.9%
CCn1c(C)nc2cc(C(=O)N/N=C/c3ccc(O)c(O)c3O)ccc21 | -15.8% | -13.9% | -22.7%[11.3 µM] | i | -20.9%
C#CCOCCOCCOCCNc1nc(N2CCN(C(=O)CCCCCCCCCCNC(=O)[C@H]([C@@H](C)CC)n3cc(CCCCCN)nn3)CC2)nc(N2CCN(C(=O)CCCCCCCCCCNC(=O)[C@H](CO)n3cc(CCCCCN)nn3)CC2)n1 | 14.1µM* | ? | ? | 22.4µM* | nt
O=C(COc1cccc(F)c1)Nc1ccc(-n2cnnn2)cc1 | nt | nt | nt | nt | 10.6%
COc1cc(/C=C(/C#N)C(=O)OC(C)C)cc(Cl)c1O | nt | nt | nt | nt | 20µM*
Cc1ccc(-c2cc(C(F)F)n3ncc(C#N)c3n2)cc1 | nt | nt | nt | nt | 27.9%
CSc1ccccc1NC(=O)C(Sc1ccccc1)c1ccccc1 (configuration not stated) | nt | nt | nt | nt | 22.4%
COc1cc(C)c(C)cc1S(=O)(=O)N1CCN(c2c(C)cccc2C)CC1 | nt | nt | nt | nt | -16.6%
C=CC[C@H](CC(=O)N(CCO)Cc1ccccc1)C(=O)N[C@H](COC(=O)[C@H](CC=C)CC(=O)OC(C)(C)C)Cc1c[nH]c2ccccc12 | 4.3% | ? | ? | 22.4µM* | -2.3%
Cn1c(=O)[nH]c(=O)c2[nH]c(N(Cc3ccccc3)Cc3ccccc3)nc21 | 12.6µM* | 11.2µM* | ? | ? | 0.0%
O=C(c1ccccc1OCC1CCCN(Cc2ccncc2F)C1)N1CCCC1 (configuration not stated) | nt | nt | nt | nt | 11.8%
COCCOC(=O)C1=C(C)N=C2SC=C(CC(=O)N3CCCCC3C)N2C1c1ccccc1 (configuration not stated) | nt | nt | nt | nt | 51.3%
